# Reference: PubChem BioAssay AID504652 (National Center for Advancing Translational Sciences (NCATS), 2011)
# The campaign covered roughly 360,000 compounds. About 11,000 (3.1%) were called active. This excerpt belongs to a sample that is enriched for actives. A number with no mark means an inactive call. Rule as the data show it: active = activity change below about -30%; inactive = the rest.
# Molecular target: D(1A) dopamine receptor (Homo sapiens) (UniProt P21728)
# Experiment: Antagonist of Human D 1 Dopamine Receptor: qHTS
# Settings: HEK293 TREx D1 cells, calcium flux, dopamine EC80; at 10 µM; hits give low values
# Summary of the method: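 Tetracycline-induced HEK293 Trex D1 cells, force-coupled to calcium, dye-loaded; compounds added and read 180 s, then EC80 dopamine added and calcium flux tracked kinetically another 180 s.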
# % is scaled to controls: 0 for no effect and ±100 for the full control effect.
# Chain of D(1A) dopamine receptor (Homo sapiens) (P21728 whole entry, looked up): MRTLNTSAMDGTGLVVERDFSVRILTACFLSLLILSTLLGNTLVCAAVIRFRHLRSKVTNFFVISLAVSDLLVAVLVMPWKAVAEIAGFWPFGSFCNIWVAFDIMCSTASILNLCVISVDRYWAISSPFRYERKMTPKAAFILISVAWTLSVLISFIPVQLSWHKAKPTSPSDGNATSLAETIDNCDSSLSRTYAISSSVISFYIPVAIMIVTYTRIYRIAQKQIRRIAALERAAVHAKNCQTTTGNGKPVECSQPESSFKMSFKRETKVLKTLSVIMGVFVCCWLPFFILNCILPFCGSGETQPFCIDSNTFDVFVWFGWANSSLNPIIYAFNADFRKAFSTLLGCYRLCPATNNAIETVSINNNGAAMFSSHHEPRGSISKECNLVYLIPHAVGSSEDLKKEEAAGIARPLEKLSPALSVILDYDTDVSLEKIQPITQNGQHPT
row,Compound,"activity change, negative = inhibition"
1,CCCCOc1ccc(CN2C(=O)C(=O)c3cc(Br)cc(C)c32)cc1OC,-30.4% (active)
2,O=C(CSc1oc(-c2ccccc2)nc1S(=O)(=O)c1ccc(Br)cc1)NC1CCCCC1,8.79%
3,O=C(NCC(c1ccc2c(c1)OCO2)N1CCN(c2ccccc2)CC1)C(=O)Nc1ccccc1F (stereo unspecified),4.02%
4,COCCn1c(=O)[nH]c(=O)c2cc(C(=O)c3cc(OC)ccc3O)cnc21,12.3%
5,CCN(C(=O)Cn1cc(S(=O)(=O)N2CCN(c3ccccc3F)CC2)c2ccccc2c1=O)c1ccc(C)c(C)c1,-3.49%
6,CCCCn1c(CNC(=O)C23CC4CC(CC(C4)C2)C3)nnc1SCC(=O)Nc1ccc(C)cc1,1.21%
7,CCOc1ccccc1CNC(=O)c1ccc(-n2c(C)cc3c2CCC(C)C3)cc1 (stereo unspecified),6.61%
8,CCOc1cc(C(=O)NCCc2csc3nc(-c4ccc(C)cc4)nn23)cc(OCC)c1OCC,3.63%
9,Cc1ccc(CN(C(=O)c2ccccc2[N+](=O)[O-])c2ccccn2)cc1,-7.2%
10,COc1ccc(NC(=O)COCc2cc(-c3ccco3)on2)cc1,8.36%
11,O=[N+]([O-])c1cc(S(=O)(=O)CCCN2CCOCC2)ccc1F,-12.6%
12,CCOC(=O)c1cc(NC(=O)c2ccc(F)cc2)c(=O)n2c1oc1ccccc12,0.884%
13,COc1ccc(C(F)(F)F)cc1NC(=O)c1sc2nc(-c3cccs3)ccc2c1N,-1.54%
14,COC(=O)CN1C(=O)CSc2ccc(S(=O)(=O)Nc3cc(C)ccc3C)cc21,7.51%
15,N#CCC(=O)N/N=C/c1cn(Cc2ccc3ccccc3c2)c2ccccc12,16.1%
16,Cc1c(C(=O)N2CCOCC2)[nH]c2ccc(OCc3ccccc3)cc12,-45.7% (active)
17,COc1ccc(C(CCN(Cc2ccc(OC)c(OC)c2)C(=O)CCl)c2ccccc2)cc1 (stereo unspecified),0.248%
18,CN1CCN(c2ccc([N+](=O)[O-])c(Sc3nc4ccccc4[nH]3)c2)CC1,-1.85%
19,CN(Cc1ccccc1)C(=O)c1cn(C)c2ccc(S(=O)(=O)N(C)C3CCCCC3)cc2c1=O,-6.93%
20,O=C(CSc1nnc(-c2c[nH]c3ccccc23)n1-c1ccc(F)cc1)NCc1ccco1,3.17%
21,O=S(=O)(Oc1ccccc1C(=S)N1CCOCC1)c1ccc(Cl)cc1,-1.41%
22,CN1CCN(C(=O)C2C3C=CC(C3)C2C(=O)O)CC1 (stereo unspecified),-15.3%
23,Cc1nn(C)c2c1c(C(F)(F)F)cc(=O)n2C(C)C(=O)NCc1ccc(Cl)cc1 (stereo unspecified),16.7%

row,Compound,"activity change, negative = inhibition"
1,Cc1ccc(Cl)cc1N(C)C(=O)C1CCCN(c2ncnc3onc(-c4ccc(F)cc4)c23)C1 (stereo unspecified),3.58%
2,CCc1cccc(CC)c1NC(=O)Cn1c(=O)c(-c2cc(C)ccc2NC(C)=O)nc2ccccc21,-15.1%
3,CC(=O)c1cccc(Nc2ccc3cc(S(=O)(=O)N4CCC(C)CC4)ccc3n2)c1,13.5%
4,Cc1ccc(C)c(N2CCN(S(=O)(=O)c3ccc4c(c3)C(C(C)C)C(=O)N4)CC2)c1 (stereo unspecified),-23.5%
5,COc1ccc(/C=C/c2noc(-c3ccccc3O)n2)cc1OC,4.82%
6,CN(C(=O)CSc1nc2ccc(NC(=O)COc3ccccc3)cc2s1)c1ccccc1,-11.3%
7,COc1cc(OC)c2ccc(=O)oc2c1C(CCN1CCN(c2ccccc2)CC1)c1ccc2c(c1)OCO2 (stereo unspecified),-83.8% (active)
8,CCOc1ccccc1C1CC(c2ccccc2)Nc2nc(N)nn21 (stereo unspecified),-30.1% (active)
9,COc1ccc2oc(=O)c(-c3cn4c(n3)sc3cc(OC)ccc34)cc2c1,2.94%
10,CCOC(=O)CC1COCCN1C(=O)c1cc(COc2ccc(F)c(F)c2)on1 (stereo unspecified),-41% (active)
11,Nn1c(SCC(=O)NC(=O)NC2CCCC2)nnc1-c1ccccc1F,-31.8% (active)
12,Cc1ccc(C(=O)CC2(O)C(=O)N(CCc3ccccc3)c3ccc(Br)cc32)cc1 (stereo unspecified),12.6%
13,CNC(=O)CN1C(=O)c2cccnc2Sc2ccccc21,2.47%
14,CCOc1cc(NC(=S)NCCCN(C)C)c(OCC)cc1NC(=O)C1CC1,-3.38%
15,Cc1ccccc1CNC(=O)CCCn1nc(C)c2sc3ccccc3c2c1=O,-0.115%
16,COc1ccc(C(C[N+](=O)[O-])n2nc(C)cc2C)cc1 (stereo unspecified),13.7%
17,CC(C)(O)C#Cc1ccc(CN2CCC(CO)(CCc3ccccc3)CC2)cc1,10.7%
18,COC(=O)c1cc(Oc2ccc(S(=O)(=O)N3CCOCC3)cc2[N+](=O)[O-])cc(C(=O)OC)c1,-38.9% (active)
19,CN(CC(=O)NNC(=O)CNC(=O)c1ccccc1Cl)S(=O)(=O)c1ccc(Cl)cc1,-11.4%
20,CCC(CC)c1nnc(NC(=O)C2=COCCO2)s1,-42.7% (active)
21,CCC1SC2=NCCN2C1(O)c1ccc(Cl)cc1 (stereo unspecified),-31.5% (active)
22,CCC(=O)N1c2ccccc2CC1C(=O)N1CCN(c2ccccc2F)CC1 (stereo unspecified),10.1%
23,Cc1ccc(-c2nc(Cn3c(=O)cc(-c4ccccc4)c4c(C)nn(C)c43)c(C)o2)cc1,12%

row,Compound,"activity change, negative = inhibition"
1,CCOC(=O)c1cccc(NC(=O)C(Cc2ccccc2)NS(=O)(=O)c2cccc3nsnc23)c1 (stereo unspecified),-3.2%
2,O=C(O)/C=C/C(=O)NNc1ccc([N+](=O)[O-])cc1,4.19%
3,COc1ccc(OC)c(NC(=O)C2CCCN(S(=O)(=O)c3ccc4c(c3)CCCC(=O)N4)C2)c1 (stereo unspecified),-38.1% (active)
4,COc1ccc(C(=O)Nc2cccc(C(=O)OCc3cc(=O)n4c5c(sc4n3)CCCC5)c2)cc1,-2.93%
5,COC(=O)c1cc(NC(=O)c2cnc(SC)nc2-c2ccccc2)cc(C(=O)OC)c1,-16.6%
6,CCOc1ccc(OCc2ccc(C(=O)Nc3cccc(C)n3)o2)cc1,1.17%
7,O=C(NCc1cccnc1)C(=O)NCC(c1cccnc1)N1CCN(c2ccccc2)CC1 (stereo unspecified),2.98%
8,NS(=O)(=O)c1ccc(NC(=O)COC(=O)c2c3c(nc4ccccc24)/C(=C\c2ccc4c(c2)OCO4)CCC3)cc1,-45.1% (active)
9,CC(=O)N1CCc2cc(Br)cc(S(=O)(=O)CCC(=O)NCCc3ccc(Cl)cc3)c21,-8.71%
10,CCCCC(=O)Nc1nc(C)c(-c2csc(Nc3ccc(Cl)cc3)n2)s1,103%
11,COc1cc(OC)cc(-c2nc3nc(C)c(CCC(=O)NCc4ccco4)c(C)n3n2)c1,-2.94%
12,Cc1ccccc1-c1nc(SCC(=O)N(C)c2ccccc2)c2c(=O)n(C)c(=O)n(C)c2n1,8.47%
13,COc1ccc(-c2c(C)nn3c(N4CCC(C(=O)NCCC(C)C)CC4)cc(C)nc23)cc1OC,-5.31%
14,COc1ccc(-c2nc(C)c(CCNC(=O)c3ccc(C(F)(F)F)cc3)s2)cc1OC,-4.09%
15,COc1cccc(Cn2c(CNS(=O)(=O)c3ccc(Cl)s3)nc3cccnc32)c1,25.3%
16,O=C(CCCCn1c(=O)c2ccccc2n(CC(=O)Nc2cccc(C(F)(F)F)c2)c1=O)NCc1ccc2c(c1)OCO2,3.4%
17,Cc1ccc(NC(=O)CCCNC(=O)c2ccc(Cl)cc2)cc1S(=O)(=O)N1CCOCC1,-36.7% (active)
18,COc1ccccc1CNC(=O)C1CCN(S(=O)(=O)c2ccc3c(c2)CC(C)N3C(=O)C2CC2)CC1 (stereo unspecified),-4.76%
19,Cc1ccc(CNC(=O)c2cc(-c3ccccc3C)n(CC3CC(c4cccc([N+](=O)[O-])c4)=NO3)n2)cc1 (stereo unspecified),-15.8%
20,CCc1ccccc1N1C(=O)CN(S(=O)(=O)CC)CC1(C)C(=O)NC1CCCCC1 (stereo unspecified),-10.1%
21,Cc1cccc(N2CCN(C(=O)CCS(=O)(=O)c3ccc4c(c3)NC(=O)C(C)S4)CC2)c1C (stereo unspecified),-41.4% (active)
22,Cc1ccc(C)c(S(=O)(=O)c2nnn3c2nc(N2CCOCC2)c2sccc23)c1,-17.7%
23,Cc1cc(C)c(NC(=O)Cn2c(SCC(=O)NCc3ccccc3)nc3ccccc32)c(C)c1,2.9%

row,Compound,"activity change, negative = inhibition"
1,O=C(CN1CCN(Cc2ccc(Cl)cc2)C1=O)NCc1ccc(F)cc1,6.15%
2,Cc1nn2c(=O)cc(COC(=O)c3ccccc3NC(=O)COc3ccccc3C)nc2s1,-3.25%
3,Cn1c(=O)cc(OCC(=O)N2CCN(c3ccccc3)CC2)c2ccccc21,-4.64%
4,CCOC(=O)c1cccc(NC(=O)c2cc(S(=O)(=O)N3CCCC(C)C3)cn2C)c1 (stereo unspecified),-6.74%
5,COc1ccc(CCN2C(=O)c3[nH]nc(-c4ccccc4O)c3C2c2ccc(C)cc2)cc1OC (stereo unspecified),-3.51%
6,O=C(COC(=O)Cc1c[nH]c2ccccc12)NCCc1ccccc1,-2.05%
7,CCN(CC(=O)Nc1ccc(S(=O)(=O)N2CCCC2)cc1)CC(=O)Nc1cccc(OC)c1,-18.1%
8,O=C(CN1CCCCC1)Nc1ccccc1C(=O)NC1CC1,6.93%
9,Cc1ccc(N(CC(=O)NCc2ccc(Cl)cc2)S(=O)(=O)N(C)C)cc1,27%
10,Cc1ccc(C)c(NC(=O)Cn2ccn(-c3ccc(F)cc3)c(=O)c2=O)c1,-20%
11,COC(=O)C1(C)NC(c2ccc(C)cc2)C2C(=O)N(c3ccc(F)cc3)C(=O)C21 (stereo unspecified),-8.61%
12,CC(=O)c1c(C)n(-c2ccc(C)cc2)c2ccc(O)cc12,-50.8% (active)
13,COc1ccc(Cl)cc1NC(=O)Cn1c(=O)c2ccccc2n2nncc12,3.48%
14,O=C1NC(c2ccccc2)Oc2ccccc21 (stereo unspecified),3.6%
15,CCN1CCN(c2ncnc3c2cnn3-c2ccc(C)c(C)c2)CC1,0.119%
16,CCOc1ccc(N(CC(=O)NCCc2ccc(F)cc2)S(=O)(=O)c2ccccc2)cc1,-32.1% (active)
17,Cc1ccccc1CSCCNC(=O)C1CCN(S(=O)(=O)Cc2ccccc2)CC1,-13.9%
18,COc1cccc(N=C2SC(C(=O)Nc3cccc(Cl)c3)CC(=O)N2C)c1 (stereo unspecified),-65.2% (active)
19,Cc1cc(OCCCN2CCN(Cc3ccccc3)CC2)ccc1[N+](=O)[O-],-35.7% (active)
20,Cc1ccc(Cl)cc1NC(=O)/C(C#N)=C\c1cn(Cc2ccc(F)cc2)c2ccccc12,-3.88%
21,N=C(N)SCc1cccc2ccccc12,-51.9% (active)
22,Cc1nc2c(-c3ccccc3)c(C)nn2c(C)c1CCC(=O)NCCc1ccccc1,-7.07%
